TWEAK Fn14 block: inhibitors of TWEAK-Fn14 interaction signaling; TWEAK-stimulated Fn14 reporter cells, luciferase luminescence, 8 h; inhibition, % at 10 µM; 360,000 compounds, 2% hits; AID 1159606; in the data active means inhibition above about 50%
TROY signal inh: blocks TROY-dependent signaling in reporter cells. Q293 LMP1-TROYcd NF-kB luciferase reporter, 4 h. inhibition, % at 10 µM. 360,000 compounds, 0.98% hits. AID 1347056;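 active means compounds whose plate-normalised and pattern-corrected inhibition of the luciferase reporter signal at the single screening dose is 50% or more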
LGR2 inh: Drosophila LGR2 receptor signaling inhibition | HEK293 LGR2, CRE-luciferase, bursicon-stimulated, 4 h | AID 720647 | inhibition, % at 9.99 µM | 380,000 compounds, 0.35% hits;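 active means drop in luminescence signal, shown as inhibition above about 50% in the replicate tests, limit read from the data, passing the limit was not always enough; inconclusive means probably only some replicates passing the limit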;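 further: agonist challenge used bursicon conditioned medium at about half maximal strength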
HSF1 inhib: HSF1 inhibition. 300,000 compounds, 0.77% hits. activity change, negative = inhibition, % at 7.5 µM (by protocol). NIH3T3-HGL HSE-luciferase, MG132-induced, luminescence 8 h; hits give low values;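 active means more than half of replicate wells show activity change below -50%, luminescence cut by over half; inconclusive means some wells, but at most half, below -50%; inactive means no replicate well below -50%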;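 further: luciferase reports HSF-1 transcriptional activity via heat shock element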
LMP1 NFkB inh: reduces LMP1-driven NF-kappaB luciferase signal | LMP1-induced NF-kappaB luciferase reporter cells, luminescence | inhibition, % at 12.5 µM | 350,000 compounds, 0.69% hits; in the data active means inhibition above about 41%; inconclusive means no clear call, values can overlap the other calls
HSF1 activator: increases HSF-1 driven luciferase reporter signal. NIH3T3-HGL HSF-1 luciferase reporter, MG132, 8 h; 100% = twice DMSO control signal. activation, % at 9 µM. 300,000 compounds, 1.7% hits. AID 504408;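 active means mean replicate activation of at least 50% with a set share of replicates each reaching 50%; inconclusive means only one of those two conditions met; inactive means mean below 50% and too few replicates reaching it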
Hits are given with their value; i = inactive; ? = inconclusive; nt = no result shown. Hits are enriched below; roughly 3.6% of the tested compounds scored in any of these assays.

SMILES	TWEAK Fn14 block	TROY signal inh	LGR2 inh	HSF1 inhib	LMP1 NFkB inh	HSF1 activator
O=C(c1ccco1)N(Cc1cc2ccccc2[nH]c1=O)C1CCCCC1	i	i	nt	-81.8	i	i
CCCC#Cc1ccc2c(c1)O[C@@H](CN(C)S(=O)(=O)c1cccc(OC)c1)[C@@H](C)CN([C@@H](C)CO)S2(=O)=O	nt	nt	i	nt	nt	nt
COc1ccc(C(=O)Nc2cc(C(=O)c3ccccc3)c(C)oc2=O)cc1	i	i	nt	i	i	i
Cc1ccc(-n2nc3ccc(NC(=S)NC(=O)/C=C/c4ccco4)cc3n2)cc1	i	i	i	i	i	i
Fc1ccc2cnc(CCO[C@H]3CCCCO3)cc2c1	66.8	i	54.0	nt	i	nt
O=[N+]([O-])c1ccc(N=Nc2ncc[nH]2)cc1	85.4	i	i	-66.3	i	i
CC(C)(C)c1nnc(NC(=O)Nc2ccc(Cl)cc2)s1	i	i	i	i	i	i
CCCn1c(N2CCN(CC(=O)NCc3cccs3)CC2)nc2ccccc21	i	i	nt	-71.8	i	i
COCC(=O)N1[C@H](CO)[C@@H](c2ccc(-c3ccccc3OC)cc2)C12CN(C(C)=O)C2	nt	nt	i	nt	nt	nt
CN1C(=O)C(C)(C)c2cc(S(=O)(=O)N3CCC(C(=O)NCc4ccc(Cl)cc4)CC3)ccc21	i	i	i	i	i	66
CCCCOc1ccc(C(=O)N/N=C/c2cn[nH]c2-c2ccc(OC)c(OC)c2)cc1	i	i	i	i	i	54
COC(=O)c1ccc(C)c(NC(=O)c2ccc(Cn3cc([N+](=O)[O-])cn3)o2)c1	i	i	i	i	i	60
COc1ccc(S(=O)(=O)Nc2ccc3c(c2)C(=O)N([C@@H](C)CO)C[C@@H](C)[C@@H](CN(C)C(=O)Nc2cccc4ccccc24)OCCCC[C@H](C)O3)cc1	nt	nt	i	nt	nt	nt
CCC(=O)Nc1nc2ccc3nc(C)sc3c2s1	i	i	i	i	i	i
O=C(O)c1ccc(N/N=C/c2ccc(-c3ccccc3Cl)o2)cc1	51.4	i	i	?	i	i
Cc1ccc2c(c1)CCCN2S(=O)(=O)c1cccc(C(=O)Nc2ccccc2C(=O)O)c1	i	55	i	i	i	i
O=C(Nc1ccccc1)N1C[C@H]2[C@@H](c3ccccc31)[C@@H](CO)N2Cc1ccccc1Cl	nt	nt	i	nt	nt	nt
O=C(Nc1ccc(Cl)cc1)c1nc[nH]c1C(=O)NCc1ccccc1	i	i	i	nt	i	nt
CCn1c(SCC(=O)Nc2nc3ccc(OC)cc3s2)nc2c1c(=O)n(C)c(=O)n2C	58	i	54	i	i	i
Cc1noc(C)c1S(=O)(=O)N(C)C[C@H]1Oc2ccc(NS(=O)(=O)c3ccc(Cl)cc3)cc2CC(=O)N([C@@H](C)CO)C[C@@H]1C	nt	nt	i	nt	nt	nt
C[C@H](CO)N1C[C@H](C)[C@H](CN(C)Cc2ccccc2)Oc2ccc(NC(=O)C3CC3)cc2C1=O	nt	nt	i	nt	nt	nt
COc1ccc(NC(=S)N/N=C/c2ccc(F)cc2)cc1OC	i	i	i	i	i	54.7
CCOc1ccc2[nH]c(=O)c(CN(CC3COCCO3)C(=O)c3ccco3)cc2c1 (stereo unspecified)	i	i	nt	i	i	i
Cc1ccc(N=c2c([N+](=O)[O-])nn(-c3ccc4c(c3)OCCO4)n2O)c(Cl)c1	nt	nt	nt	-62.5	nt	i
CCOC(=O)c1c(C)[nH]c(C(=O)COC(=O)CSC)c1C	i	i	nt	i	i	i
SMILES	TWEAK Fn14 block	TROY signal inh	LGR2 inh	HSF1 inhib	LMP1 NFkB inh	HSF1 activator
C[C@@H]1CN([C@H](C)CO)C(=O)c2cc(NC(=O)NC3CCCCC3)ccc2O[C@H]1CN(C)S(=O)(=O)c1ccccc1	nt	nt	i	nt	nt	nt
O=C1/C(=C/c2ccccc2)CN(C(=O)CCN2CCOCC2)C/C1=C\c1ccccc1	100.4	i	102.5	nt	i	nt
COc1ccc(OCc2cc(C(=O)N(C)C3CCOCC3)no2)c2ccccc12	78.9	i	i	i	i	i
CN(C)c1ccc(/C=C/c2cccc[n+]2[O-])cc1	i	i	nt	i	i	i
COc1ccc(NC(=O)c2sc3ncnc(N4CCN(c5ccccn5)CC4)c3c2C)cc1Cl	76	i	i	i	44	i
O=C(CCCN1C(=O)/C(=C/c2ccccc2Cl)SC1=S)Nc1ccccn1	82.3	59.9	i	i	i	i
COc1cccc(S(=O)(=O)Nc2ccc3c(c2)[C@@H]2C[C@@H](CC(=O)N(C)C)O[C@@H](CO)[C@@H]2O3)c1	nt	nt	i	nt	nt	nt
CN(c1ccccc1)S(=O)(=O)c1ccc(NC(=O)c2ccc(-c3ccccc3)cc2)cc1	54	i	i	i	i	i
